The record followed here is PubChem BioAssay (EPA / NIEHS).

Calls of active or inactive are those of the source. Rule for the calls: active = hit-call score of the fitted dose curve at least 0.9, where 1 is the maximum; inactive = score below 0.9.

Test [1] concerns the target Transcription factor E2F1 (Homo sapiens) (UniProt Q01094). Put plainly: ATG_E2F_CIS: Attagene CIS-FACTORIAL HepG2 Assay for human E2F Transcription Factor 1 (AID 2282935). The settings on record: HepG2 Attagene cis-reporter, E2F reporter RNA transcripts; actives raise or lower the signal. In outline: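 First, HepG2 cells were transfected with reporter transcription units. Next, they were dosed for 24 h. Then RNA was isolated, converted to cDNA, PCR-amplified, FAM-labeled, HpaI-digested and analyzed by capillary electrophoresis.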

A short description of test [2]: ATG_E_Box_CIS: Attagene CIS-FACTORIAL HepG2 Assay for human Enhancer Box (E-box) (AID 2282936). Conditions: HepG2 E-box cis-reporter transcription, actives raise or lower the signal. The method in brief: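 Endogenous transcription factor activity was sensed in human HepG2 liver cells through transfected cis-promoter reporter units. After 24 h of dosing, total RNA was reverse-transcribed and reporter cDNA resolved by capillary electrophoresis.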

Test [3] in a line: ATG_M_61_CIS: Attagene CIS-FACTORIAL HepG2 Assay for M61 Transcription Factor (Internal Marker) (AID 2282937). The settings on record: HepG2 Attagene CIS-FACTORIAL M61 internal marker reporter; actives raise or lower the signal. In outline: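 Endogenous transcription factor activity in HepG2 is read through transiently transfected cis-element reporter units. After 24 h dosing, RNA undergoes reverse transcription, PCR and primer extension with 6-FAM before capillary electrophoresis; DMSO-referenced bidirectional fit.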

Test [4] can be described thus: ATG_M_19_CIS: Attagene CIS-FACTORIAL HepG2 Assay for M19 Transcription Factor (Internal Marker) (AID 2282939). The settings on record: HepG2 Attagene CIS-FACTORIAL M19 internal marker reporter; actives raise or lower the signal. The method in brief: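 Internal marker readout, fitted in both directions against DMSO, from HepG2 cells carrying transfected cis-element reporter constructs; RT-PCR and capillary electrophoresis of reporter mRNA after 24 h exposure.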

Test [5] in a line: ATG_ERE_CIS: Attagene CIS-FACTORIAL HepG2 Assay for Estrogen Response Element (ERE) (AID 2282940). The settings on record: HepG2 ERE cis-reporter, Attagene RNA transcript; actives raise or lower the signal. In outline:
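After 24 h compound treatment, RNA from transfected HepG2 cells was reverse-transcribed, reporter cDNA PCR-amplified, FAM-labelled, HpaI-cut and resolved by capillary electrophoresis. ERE-driven cis reporter transcripts reflect endogenous factors; gain or loss scored against DMSO.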

Test [6] in a line: ATG_Ets_CIS: Attagene CIS-FACTORIAL HepG2 Assay for human Erythroblast Transformation Specific (ETS) (AID 2282941). The settings on record: HepG2 ETS cis-reporter transcription, actives raise or lower the signal. In outline:
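Multiplexed reporter transcript profiling: HepG2, 24 h treatment, total RNA to cDNA, PCR, 6-FAM labelling, HpaI cut, capillary electrophoresis. Gain- or loss-of-signal fitted against DMSO.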

Test [7] has as its target Hepatocyte nuclear factor 3-beta (Homo sapiens) (UniProt Q9Y261). Put plainly: ATG_FoxA2_CIS: Attagene CIS-FACTORIAL HepG2 Assay for human Forkhead box A2 (FOXA2) (AID 2282942). Conditions: HepG2 cis-reporter transcription factor activity, 24 h; actives raise or lower the signal. In outline: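 Reporter transcript induction is measured by fluorescence after capillary electrophoresis of RT-PCR products from HepG2 cells exposed 24 h. Cis-regulated reporter units report endogenous factor activity; curves fitted both directions against DMSO.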

The nature of test [8]: ATG_FoxO_CIS: Attagene CIS-FACTORIAL HepG2 Assay for human Forkhead box O (FoxO) (AID 2282943). Conditions: HepG2 Attagene cis-reporter, FoxO element, mRNA; actives raise or lower the signal. The method in brief: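 Values reflect reporter mRNA induction or loss in HepG2 cells 24 h post-dosing, fitted bidirectionally with DMSO as negative control and baseline. Detection used RT-PCR and fluorescence capillary electrophoresis.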

The nature of test [9]: ATG_GATA_CIS: Attagene CIS-FACTORIAL HepG2 Assay for human GATA Binding Protein (AID 2282944). The settings on record: HepG2 GATA cis-element reporter, Attagene multiplex mRNA; actives raise or lower the signal. In outline:
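Reporter transcripts from a GATA cis-regulated unit, among multiplexed reporters in transfected HepG2 cells, were measured by RT-PCR with capillary electrophoresis after 24 h dosing. Induction or loss scored relative to DMSO.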

Test [10] in a line: ATG_GLI_CIS: Attagene CIS-FACTORIAL HepG2 Assay for human Zinc Finger Protein GLI1 (AID 2282945). The settings on record: HepG2, Attagene cis-factorial reporter mRNA, GLI element; actives raise or lower the signal. The method in brief:
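HepG2 cells transiently transfected with cis-promoter multiplexed reporter units report endogenous transcription factor activity. After 24 h chemical exposure, reporter mRNA was quantified by RT-PCR, 6-FAM labelling, HpaI digestion and capillary electrophoresis, with bidirectional fitting against DMSO.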

A short description of test [11]: ATG_GRE_CIS: Attagene CIS-FACTORIAL HepG2 Assay for human Glucocorticoid Response Elements (GRE) (AID 2282947). The settings on record: HepG2 GRE cis-reporter, Attagene multiplex mRNA; actives raise or lower the signal. In outline:
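Cells (HepG2) bearing transfected cis-promoter reporter transcription units were treated with chemical for 24 hours. Reporter mRNA was measured via RT-PCR with capillary electrophoresis, and activity was fitted in both directions relative to DMSO.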

Test [12] is described as follows: ATG_ISRE_CIS: Attagene CIS-FACTORIAL HepG2 Assay for human Interferon Regulatory Factor 1 (IRF1) binding to an Interferon-Stimulated Response Element (ISRE) (AID 2282948). The settings on record: HepG2 ISRE cis-reporter (Attagene), mRNA transcription readout; actives raise or lower the signal. In outline:
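Signal reflects induction or loss of ISRE-linked reporter mRNA in transiently transfected HepG2 cells after a 24 h treatment, detected by fluorescent RT-PCR fragments on capillary electrophoresis and normalised to DMSO.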

A short description of test [13]: ATG_M_32_CIS: Attagene CIS-FACTORIAL HepG2 Assay for M32 Transcription Factor (Internal Marker) (AID 2282949).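 Note: background control marker of the multiplexed CIS panel rather than a real target.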 Conditions: HepG2 Attagene cis-factorial M32 reporter, mRNA; actives raise or lower the signal. The method in brief: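 HepG2 human liver cells transiently transfected with cis-promoter-driven multiple reporter transcription units, dosed 24 h. Reporter mRNA quantified by RT-PCR, FAM-labelled primer extension, HpaI digest and capillary electrophoresis; bidirectional fit versus DMSO baseline.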

A short description of test [14]: ATG_M_06_CIS: Attagene CIS-FACTORIAL HepG2 Assay for M06 Transcription Factor (Internal Marker) (AID 2282950). Conditions: HepG2 Attagene CIS-FACTORIAL M06 internal marker reporter; actives raise or lower the signal. In outline:
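Serves as a background control readout. Transfected HepG2 exposed to compounds for 24 h, then reporter transcripts quantified by fluorescent RT-PCR and capillary electrophoresis. Both directions fitted against DMSO baseline.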

Test [15] concerns the target Hypoxia-inducible factor 1-alpha (Homo sapiens) (UniProt Q16665). In words: ATG_HIF1a_CIS: Attagene CIS-FACTORIAL HepG2 Assay for human Hypoxia Inducible Factor 1 (HIF1A) (AID 2282951). Conditions: HepG2 Attagene cis-factorial HIF1a reporter transcription; actives raise or lower the signal. In outline:
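Fluorescence intensity of capillary-separated, 6-FAM-labelled reporter amplicons gives mRNA induction in HepG2 cells carrying transfected cis-promoter reporter units; cells exposed 24 h, responses fitted up or down from DMSO.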

The target of test [16] is Hepatocyte nuclear factor 6 (Homo sapiens) (UniProt Q9UBC0). In words: ATG_HNF6_CIS: Attagene CIS-FACTORIAL HepG2 Assay for human Hepatocyte Nuclear Factor 6 (HNF6) (AID 2282952). Conditions: HepG2 Attagene cis-factorial HNF6 reporter transcription; actives raise or lower the signal. In outline:
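Endogenous factor activity read in transiently transfected HepG2 via promoter-regulated reporter transcripts. RNA harvested 24 h post-dosing, reverse-transcribed, PCR-amplified, FAM-labelled, HpaI-digested and resolved by capillary electrophoresis; fitted in both directions against DMSO.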

The target of test [17] is Heat shock factor protein 1 (Homo sapiens) (UniProt Q00613). In words: ATG_HSE_CIS: Attagene CIS-FACTORIAL HepG2 Assay for human Heat Shock Transcription Factor 1 (HSE) (AID 2282953). Conditions: HepG2 HSE cis-reporter, Attagene RNA transcription; actives raise or lower the signal. In outline: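 Endogenous transcription factor activity in transiently transfected HepG2, read as reporter mRNA by RT-PCR with fluorescent capillary electrophoresis after 24 h. Gain or loss of signal fitted versus DMSO baseline.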
Chain of Heat shock factor protein 1 (Homo sapiens) (Q00613 whole entry, looked up): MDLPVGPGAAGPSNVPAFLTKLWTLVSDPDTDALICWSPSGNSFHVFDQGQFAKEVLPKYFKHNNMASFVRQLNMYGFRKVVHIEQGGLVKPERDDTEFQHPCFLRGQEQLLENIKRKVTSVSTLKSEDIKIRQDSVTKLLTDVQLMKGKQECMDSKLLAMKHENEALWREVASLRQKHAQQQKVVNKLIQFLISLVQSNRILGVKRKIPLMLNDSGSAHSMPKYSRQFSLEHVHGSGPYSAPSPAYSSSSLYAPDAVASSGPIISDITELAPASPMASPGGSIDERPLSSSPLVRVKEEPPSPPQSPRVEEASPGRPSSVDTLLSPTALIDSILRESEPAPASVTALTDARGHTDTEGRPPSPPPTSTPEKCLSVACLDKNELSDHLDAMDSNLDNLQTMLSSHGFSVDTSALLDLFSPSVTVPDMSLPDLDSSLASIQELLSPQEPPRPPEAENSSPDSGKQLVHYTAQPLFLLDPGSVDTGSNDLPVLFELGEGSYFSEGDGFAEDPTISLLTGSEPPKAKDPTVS

A short description of test [18]: ATG_MRE_CIS: Attagene CIS-FACTORIAL HepG2 Assay for human Metal Responsive Element (MRE) (AID 2282954). The settings on record: HepG2 MRE cis-reporter transcription, Attagene multiplex; actives raise or lower the signal. In outline:
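Cells were transfected with cis-promoter reporter transcription units, then dosed for 24 h. RNA was reverse-transcribed, amplified, fluorescently labelled and resolved by capillary electrophoresis, and activity was fitted in both directions relative to DMSO.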

For test [19], the target named is Bile acid receptor (Homo sapiens) (UniProt Q96RI1). In words: ATG_IR1_CIS: Attagene CIS-FACTORIAL HepG2 Assay for human Nuclear Receptor Subfamily 1 Group H Member 4 (NR1H4), IR1 submotif (AID 2282946). The settings on record: IR1 reporter transcription, actives raise or lower the signal. In outline: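 Readout: reporter transcript levels by RT-PCR with fluorescent capillary electrophoresis, from HepG2 cells transiently transfected with multiplexed cis-regulated reporters and dosed 24 h. Gain- or loss-of-signal fitted versus DMSO negative control.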
Chain of Bile acid receptor (Homo sapiens) (Q96RI1 whole entry, looked up): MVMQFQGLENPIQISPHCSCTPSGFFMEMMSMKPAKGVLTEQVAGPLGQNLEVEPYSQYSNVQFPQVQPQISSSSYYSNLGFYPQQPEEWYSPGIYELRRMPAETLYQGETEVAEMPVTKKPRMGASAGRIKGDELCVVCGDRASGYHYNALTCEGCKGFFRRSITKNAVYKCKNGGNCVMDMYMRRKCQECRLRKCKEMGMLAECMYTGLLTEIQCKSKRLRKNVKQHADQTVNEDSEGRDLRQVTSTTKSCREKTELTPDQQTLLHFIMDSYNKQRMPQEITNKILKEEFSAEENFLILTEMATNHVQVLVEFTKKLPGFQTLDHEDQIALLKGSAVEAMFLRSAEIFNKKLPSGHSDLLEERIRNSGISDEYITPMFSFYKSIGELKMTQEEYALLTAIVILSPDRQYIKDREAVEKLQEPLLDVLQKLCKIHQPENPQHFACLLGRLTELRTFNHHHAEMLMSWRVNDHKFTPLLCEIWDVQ

Chain of Hepatocyte nuclear factor 3-beta (Homo sapiens) (Q9Y261 whole entry, looked up): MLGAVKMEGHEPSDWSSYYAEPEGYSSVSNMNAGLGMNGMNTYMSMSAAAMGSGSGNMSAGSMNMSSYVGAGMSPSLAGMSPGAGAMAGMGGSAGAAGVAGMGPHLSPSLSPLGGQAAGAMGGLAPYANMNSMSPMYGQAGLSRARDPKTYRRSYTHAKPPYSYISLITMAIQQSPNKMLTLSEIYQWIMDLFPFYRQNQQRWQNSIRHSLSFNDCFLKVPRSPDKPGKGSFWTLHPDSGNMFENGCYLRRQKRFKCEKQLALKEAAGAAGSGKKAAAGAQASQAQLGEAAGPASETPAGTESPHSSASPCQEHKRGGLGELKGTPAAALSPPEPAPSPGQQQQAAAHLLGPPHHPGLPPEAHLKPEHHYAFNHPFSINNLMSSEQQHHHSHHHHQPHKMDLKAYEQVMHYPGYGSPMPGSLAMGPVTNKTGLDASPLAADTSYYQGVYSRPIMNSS
Chain of Transcription factor E2F1 (Homo sapiens) (Q01094 whole entry, looked up): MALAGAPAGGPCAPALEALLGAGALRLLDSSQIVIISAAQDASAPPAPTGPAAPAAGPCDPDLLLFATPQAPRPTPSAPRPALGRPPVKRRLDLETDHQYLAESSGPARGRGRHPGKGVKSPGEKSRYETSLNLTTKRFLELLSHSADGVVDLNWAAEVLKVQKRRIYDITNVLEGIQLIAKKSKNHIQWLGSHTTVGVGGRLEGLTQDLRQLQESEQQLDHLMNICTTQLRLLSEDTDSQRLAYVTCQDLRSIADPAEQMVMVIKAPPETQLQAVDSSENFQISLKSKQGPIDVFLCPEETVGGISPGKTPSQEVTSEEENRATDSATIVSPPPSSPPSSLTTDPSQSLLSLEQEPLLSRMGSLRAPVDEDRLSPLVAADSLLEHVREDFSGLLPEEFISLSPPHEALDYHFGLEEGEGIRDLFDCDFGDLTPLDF
Chain of Hypoxia-inducible factor 1-alpha (Homo sapiens) (Q16665 whole entry, looked up): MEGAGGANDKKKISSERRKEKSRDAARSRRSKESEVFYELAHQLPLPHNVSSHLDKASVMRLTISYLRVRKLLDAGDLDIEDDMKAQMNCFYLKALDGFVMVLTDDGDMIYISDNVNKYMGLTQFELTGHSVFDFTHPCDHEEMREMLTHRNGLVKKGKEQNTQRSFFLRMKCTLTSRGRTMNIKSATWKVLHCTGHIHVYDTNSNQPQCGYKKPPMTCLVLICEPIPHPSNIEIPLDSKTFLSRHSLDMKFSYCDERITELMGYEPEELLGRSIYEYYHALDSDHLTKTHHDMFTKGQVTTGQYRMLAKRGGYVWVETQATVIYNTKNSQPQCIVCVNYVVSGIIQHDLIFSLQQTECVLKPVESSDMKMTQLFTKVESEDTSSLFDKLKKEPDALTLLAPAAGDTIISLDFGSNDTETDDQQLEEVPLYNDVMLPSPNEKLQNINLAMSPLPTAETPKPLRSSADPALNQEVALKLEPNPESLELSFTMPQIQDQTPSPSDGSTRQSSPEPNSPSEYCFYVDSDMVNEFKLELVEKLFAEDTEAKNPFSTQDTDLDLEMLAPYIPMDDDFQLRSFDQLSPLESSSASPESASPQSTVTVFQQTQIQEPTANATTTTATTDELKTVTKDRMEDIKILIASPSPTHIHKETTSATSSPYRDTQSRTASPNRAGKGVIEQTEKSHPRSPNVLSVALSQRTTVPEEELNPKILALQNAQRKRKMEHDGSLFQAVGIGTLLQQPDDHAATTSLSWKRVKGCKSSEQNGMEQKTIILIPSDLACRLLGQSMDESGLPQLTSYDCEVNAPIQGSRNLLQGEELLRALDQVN
Chain of Hepatocyte nuclear factor 6 (Homo sapiens) (Q9UBC0 whole entry, looked up): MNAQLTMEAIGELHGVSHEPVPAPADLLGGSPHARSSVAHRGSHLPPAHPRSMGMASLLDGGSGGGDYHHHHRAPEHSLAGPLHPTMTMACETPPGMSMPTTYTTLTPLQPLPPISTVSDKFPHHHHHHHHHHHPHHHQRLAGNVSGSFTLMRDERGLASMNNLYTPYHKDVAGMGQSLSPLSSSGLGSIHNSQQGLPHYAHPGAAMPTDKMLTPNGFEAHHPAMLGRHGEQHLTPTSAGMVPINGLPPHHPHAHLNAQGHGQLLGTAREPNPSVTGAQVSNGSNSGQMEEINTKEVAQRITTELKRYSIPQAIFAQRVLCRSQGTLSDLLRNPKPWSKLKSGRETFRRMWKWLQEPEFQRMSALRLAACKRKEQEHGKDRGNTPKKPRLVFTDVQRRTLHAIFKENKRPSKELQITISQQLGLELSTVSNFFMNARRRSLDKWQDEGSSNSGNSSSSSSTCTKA

On to `CCOP(=O)(OCC)Oc1nc(Cl)c(Cl)cc1Cl`, for which the result in test [1], in test [2], in test [3], in test [4], in test [6] and in test [7] was inactive. Moreover, the call in [8], in [9], in test [10], in [11], in [12] and in test [13] was inactive. In addition, the outcome in test [14], in [15], in test [16], in test [17] and in [18] was inactive. The AC50 in [5] was 39.1 µM (active).

For `CCC(C)n1c(=O)[nH]c(C)c(Br)c1=O` (configuration not stated), the molecule was called inactive in [1], in test [2], in [3], in test [4], in test [5] and in test [6]. In addition, the molecule was called inactive in test [7], in [8], in [9], in test [10], in test [19] and in test [12]. Moreover, the outcome in test [13], in [14], in [15], in test [16], in [17] and in test [18] was inactive.

Consider `N#CN=C1SCCN1Cc1ccc(Cl)nc1`, for which the molecule was called inactive in test [1], in test [2], in test [3], in test [4], in [5] and in [6]. The outcome in test [7], in test [8], in test [9], in [10], in test [11] and in test [12] was inactive. Also, the outcome in [13], in [14], in test [15], in test [16], in test [17] and in test [18] was inactive.

In the case of `C=CCOC(=O)C(C)(C)OC(=O)c1cc(-n2c(=O)cc(C(F)(F)F)n(C)c2=O)ccc1Cl`, the molecule was classed as inactive in [1], in test [2], in test [3], in [4], in [5] and in test [6]. Moreover, the molecule was classed as inactive in [7], in [8], in test [9], in test [10], in test [11] and in test [12]. Also, the call in test [13], in test [14], in test [15], in test [16], in test [17] and in test [18] was inactive.

One may read the AC50 as the midpoint of the concentration-response curve, whichever way the signal moves.
